WT yeast gro inh – growth inhibition of WT strain, primary screen, mitochondrial fusion inhibitor project, WT and mutant strains, chemical genetic. inhibition, % at 10 µM. mitochondrial fusion phenotypic screen. hit rate 2.1% among 190,000; in the data active means inhibition above about 58%; tested in S. cerevisiae
ROMK primary – ROMK potassium channel modulators, primary screen, cell-based, thallium flux, MLSMR library | ATP-sensitive inward rectifier potassium channel 1 (Homo sapiens), P48048 | Tet-inducible ROMK, thallium flux fluorescence; actives lie on both sides | B-score at 10 µM | hit rate 2% among 130,000;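 active means signal ratio slope over the read window, or its plate-corrected B-score, at least 3 SD from the plate mean, either direction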;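 further: B-score of the F/F0 ratio slope over 7 to 12 s after thallium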
Target sequence (P48048 whole entry, looked up): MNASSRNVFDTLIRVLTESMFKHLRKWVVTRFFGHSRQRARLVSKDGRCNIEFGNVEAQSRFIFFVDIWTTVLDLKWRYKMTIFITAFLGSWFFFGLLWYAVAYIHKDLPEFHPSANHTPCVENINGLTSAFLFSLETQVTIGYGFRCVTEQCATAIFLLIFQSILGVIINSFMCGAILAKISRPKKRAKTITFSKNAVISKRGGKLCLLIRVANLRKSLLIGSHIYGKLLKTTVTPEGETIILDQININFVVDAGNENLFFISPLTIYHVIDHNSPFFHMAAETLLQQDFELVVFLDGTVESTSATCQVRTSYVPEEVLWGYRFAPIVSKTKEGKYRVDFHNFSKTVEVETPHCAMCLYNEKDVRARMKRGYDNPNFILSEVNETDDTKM
Insulin prom inh – inhibitors of insulin promoter-driven GFP, primary screen, imaging, TRM-6 cells (human fetal islet line), eGFP reporter, cell count; hit rate 0.9% among 130,000; AID 1273, 2008; inhibition, % at 2 µM; reporter expression induced with tamoxifen;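 active means inhibition above the mean plus 3 SD, with well images judged a real hit on visual review, cut at about 60% in these data, passing the limit was not always enough; inconclusive means inhibition over the cutoff but images rejected on review; inactive means inhibition not above the cutoff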
Lmaj promast – Leishmania major promastigote growth inhibition, primary screen | AID 1063, 2008 | Leishmania major promastigotes, resazurin fluorescence viability | inhibition, % at 10 µM | hit rate 9% among 200,000; in the data active means inhibition above about 50%;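 further: promastigotes grown with compound for 44 hours at 28 °C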
Cl transport mod – KCC2 cotransporter modulators, thallium flux, primary screen, cell-based, HEK293 KCC2, FluoZin-2 fluorescence, MLSMR; KCC2 cells, thallium flux FluoZin-2 fluorescence; B-score of Tl+ flux slope (higher = more flux/activation; lower = inhibition) at 10 µM; hit rate 2.2% among 190,000; AID 1456, 2008;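 active means thallium flux slope and its plate-corrected score both differing from the plate sample mean at a set confidence after two filtering rounds, in either direction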;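 further: slope of fluorescence scaled to starting intensity during 10 to 20 s after thallium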
Insulin prom up – insulin promoter activators in MIN6 cells, imaging, high-content screening, mouse beta cells; z-score at 5 µM; MIN6 insulin promoter-GFP reporter; stronger effect = higher value; hit rate 0.3% among 190,000;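 active means z-score above 3 at 5 µM with at least 500 cells counted in the well; inconclusive means wells under 500 cells, flagged as cytotoxic or low count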
Each line names hits and unclear results; the compound was inactive in the other large screens. Only some compounds are listed: those with a hit (about 12% of all), similar ones and a draw of the others.

COc1ccc(S(=O)(=O)N2CCOCC2)cc1NC(=O)COC(=O)C1COc2ccccc2O1 (centres undefined)	Lmaj promast 66
CCOC(=O)C1CCN(S(=O)(=O)c2ccc(Cl)cc2OC)CC1	none (no result: ROMK primary, Cl transport mod)
COc1ccc(Nc2nc(-c3ccc(OC)cc3)cs2)cc1	none (no result: Insulin prom inh)
COc1ccc(CCNC(=O)c2cc(-c3ccccc3OC)on2)cc1OC	none (no result: ROMK primary, Insulin prom inh)
Cc1ccc(C(C(=O)NC2CCCCC2)N(Cc2cccnc2)C(=O)C2COc3ccccc3O2)o1 (centres undefined)	Lmaj promast 64.0
O=C(OCc1nc2ccc(Cl)cc2n1CCO)c1ccc(O)cc1	Lmaj promast 54
Cc1noc(C)c1C(=O)OCC(=O)NC1CC1	none (no result: Insulin prom inh)
CCCCc1c(CCC)c(=N)c2ccccc2n1C	Lmaj promast 100, Insulin prom up inconclusive (no result: ROMK primary)
Cc1ccc(NS(=O)(=O)c2ccc(NC(=O)C(C)Sc3ccc(Cl)cc3)cc2)c(C)c1 (centres undefined)	Lmaj promast 92 (no result: ROMK primary)
COc1cc(-c2cc(C(=O)Nc3ccccc3N3CCOCC3)c3ccccc3n2)cc(OC)c1OC	Lmaj promast 60.6 (no result: Insulin prom inh)
O=C(CCN1CCOCC1)Nc1ccc2c(c1)CCC2	none
Clc1ccc(CNCCC2=CCCCC2)cc1	Lmaj promast 90
Cc1ccc(OCC(=O)NC(=S)Nc2cccc(C)n2)cc1	Cl transport mod 8.41 (no result: Insulin prom up)
NCCCC[C@H]1CNC(=S)N1CC1(c2ccccc2)CC1	none (no result: WT yeast gro inh, ROMK primary, Insulin prom inh, Lmaj promast)
O=C(C1CN(S(=O)(=O)c2ccccc2)CCN1S(=O)(=O)c1ccccc1)N1CCCCCC1 (centres undefined)	Insulin prom inh 100.0
CCC(C)[C@H](N)c1nnc(SCC(=O)c2ccc(Cl)cc2)o1 (some centres undefined)	Lmaj promast 90
O=C(CCC(=O)Nc1ccc(Br)cc1)N/N=C/c1cc([N+](=O)[O-])ccc1O	none (no result: Insulin prom inh)
Cc1ccc(N2CCN(c3ccc(C)cc3)C2c2ccncc2)cc1	Lmaj promast 92.2 (no result: Insulin prom inh)
CSC(=NCCCN1CCOCC1)NS(=O)(=O)c1cccs1	none (no result: ROMK primary)
CC1(C)CC(O)(CNCc2ccc3c(c2)OCO3)CCO1 (centres undefined)	Lmaj promast 75 (no result: ROMK primary)
Cc1ccc(-n2cc(CNCCCn3cccn3)c(-c3cccc(C)c3)n2)cc1	none (no result: WT yeast gro inh, ROMK primary, Insulin prom inh, Lmaj promast)
CC1(C)SC(=S)N(Cc2ccc3c(c2)OCO3)C1N(O)C(=O)NC1CCCCC1 (centres undefined)	Lmaj promast 82 (no result: ROMK primary)
CCc1ccccc1NC(=S)NCCSc1ccc(Cl)cc1	WT yeast gro inh 81.2
CC(Sc1nnc(NC2CCCCC2)s1)C(=O)Nc1ccc2c(c1)C(=O)c1ccccc1C2=O (centres undefined)	Lmaj promast 66
CCOCC(O)CNc1ccccc1 (centres undefined)	none (no result: ROMK primary, Insulin prom up)
Cc1ccc(S(=O)(=O)N(C)CC(=O)Nc2cccc(C)n2)cc1	Insulin prom inh 78.7 (no result: ROMK primary)
COc1cccc(OC)c1C(=O)NC(=S)N1CCN(c2ccc(C(F)(F)F)cc2[N+](=O)[O-])CC1	none (no result: ROMK primary)
O=C(Nc1nc(-c2ccc(-c3ccccc3)cc2)cs1)c1cc([N+](=O)[O-])ccc1N1CCOCC1	none (no result: Insulin prom inh)
Cc1ccc(NC(=O)c2cc(C)n(-c3cccc(C)c3)c2C)cc1	WT yeast gro inh 62 (no result: ROMK primary)
COc1cccc2cc(C(=O)N3CCc4ccccc43)c(=O)oc12	WT yeast gro inh 83.2 (no result: Cl transport mod)
COc1ccc(C(=O)OCC(=O)Nc2ccc(Cl)cn2)cc1	none
O=C(O)c1ccc(-n2c(-c3cc(-c4ccco4)[nH]n3)n[nH]c2=S)cc1	none (no result: ROMK primary)
CC(C)[C@H](N)c1nnc(SCc2ccc(Cl)cc2)o1	none (no result: ROMK primary, Cl transport mod)
C=CCc1ccc(OCCCCNC2CCCC2)c(OC)c1	Lmaj promast 89 (no result: Insulin prom inh)
COc1ccccc1NC(=S)N(CCN1CCOCC1)Cc1ccccc1F	none (no result: Insulin prom inh)
O=C(CSc1nnc2ccccn12)c1ccc2c(c1)OCCO2	none (no result: Cl transport mod)
Cc1ccccc1OCCn1cc(C(=S)N2CCN(C)CC2)c2ccccc21	Lmaj promast 79 (no result: Cl transport mod)
O=C(CN1C2=NCCCN2c2ccccc21)c1ccc(Cl)cc1Cl	Lmaj promast 99.9
CCn1cc(C(=O)Nc2ccc(OC)c(S(=O)(=O)N3CCCCC3)c2)c(=O)c2ccc(C)nc21	Lmaj promast 67 (no result: ROMK primary)
COc1ccc(-c2nnn(CCc3nn[nH]n3)n2)cc1	Insulin prom inh 75 (no result: WT yeast gro inh, ROMK primary, Insulin prom up)
O=C1CN(C(=O)CSc2nc3ccccc3n2CCc2ccccc2)c2ccccc2N1	Lmaj promast 58 (no result: ROMK primary)
COc1ccc(C(=O)NC2CCN(C(=O)Nc3ccccc3Cl)CC2)cc1	none
CN1CCN(CCC(=O)N2c3ccccc3Sc3ccc(C(F)(F)F)cc32)CC1	Lmaj promast 55 (no result: Insulin prom inh, Cl transport mod)
CCN(CCNC(=O)CN(C)S(=O)(=O)c1cccc2nsnc12)c1ccccc1	Lmaj promast 94.8
Cc1[nH]n(C(N)=S)c(=O)c1N=Nc1ccc(S(=O)(=O)N2CCCCCC2)cc1	WT yeast gro inh 67.5 (no result: Cl transport mod)
O=C(CCN1C(=O)c2ccccc2C1=O)Oc1ccc2ccccc2c1	none (no result: ROMK primary)
OC(CCCN1CCC(O)(c2ccc(Cl)cc2)CC1)c1ccc(F)cc1 (centres undefined)	Lmaj promast 96 (no result: ROMK primary, Insulin prom up)
CCN(CC)S(=O)(=O)c1ccc2c(c1)nc(SCC(=O)NC1CC1)n2-c1ccccc1OC	Lmaj promast 80 (no result: ROMK primary)
Cc1[nH]c2ccccc2c1/C=N/Nc1nc(N2CCCCC2)nc(N2CCCCC2)n1	Lmaj promast 76.6 (no result: Insulin prom up)
O=C(Nc1nc2ccsc2c(=O)s1)c1ccc(F)cc1Cl	none (no result: WT yeast gro inh, Insulin prom inh, Lmaj promast)
Cc1ccc(OCC2Cn3c(nc4c3c(=O)[nH]c(=O)n4C)O2)cc1 (centres undefined)	Insulin prom up inconclusive (no result: ROMK primary, Cl transport mod)
CCN1CCN(CCOc2ccccc2-c2ccccc2)CC1	Lmaj promast 91.3 (no result: Insulin prom inh)
Clc1ccc(CN2CCN(c3ncnc4scc(-c5cccs5)c34)CC2)cc1	WT yeast gro inh 60 (no result: ROMK primary, Cl transport mod)
CCCCn1c(NCc2ccc3c(c2)OCO3)nc2ccccc21	none
COc1ccc(NC(=O)Cn2nnc(C(=O)NCc3cccc(OC)c3)c2N)cc1	none (no result: ROMK primary, Insulin prom up)
COC(=O)c1c(NS(=O)(=O)Cc2ccccc2)sc2c1CCCC2	Cl transport mod 45.1
Cc1ccc(C)c(NC(=S)NCc2ccc3[nH]c4c(c3c2)CCCC4)c1	WT yeast gro inh 79.6
CC1CCCCN1c1ncnc2ccccc12 (centres undefined)	Insulin prom up inconclusive
COc1ccccc1C(=O)Nc1ccc(N2CCCCC2)cc1	none
CN1C(=O)/C(=C/c2ccccc2OCc2ccccc2F)NC1=S	Lmaj promast 62 (no result: ROMK primary)
O=C(O)c1cc(-c2ccco2)[nH]n1	none (no result: ROMK primary, Insulin prom up)
CN1CCC(OC(=O)COc2ccc(Br)cc2)CC1	none (no result: Insulin prom inh)
CCn1c(=O)c(-c2nc3ccccc3[nH]2)c(O)c2ccccc21	none (no result: Insulin prom inh)

High-throughput results as filed in PubChem BioAssay.
